Results: PubChem BioAssay (NCATS)
Inconclusive results are not listed. Activity calls are given as the source filed them. Calls follow the shape of the dose curve; as a rule, active = well fitted curve in either direction with a large enough effect (not every such curve was filed as active); inconclusive = small, poorly fitted or top-dose-only effect, or another doubt; inactive = flat fitted curve, though single readings scatter.

Test: AP1 Signaling Pathway (AID 357);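 also: ME-180 reporter cells stimulated with EGF at its EC50 level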
Conditions: ME-180 (cervical carcinoma) AP-1-bla reporter, EGF-induced, beta-lactamase ratio, 5 h; at 17.2 µM (top of the series) unless noted
Procedure, shortened: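 A ratiometric CCF4 readout (405 nm excitation; 460 and 530 nm emission) quantified AP-1-driven beta-lactamase in ME-180 cells after 5 h with compound and EC50 EGF; AC50 values were derived for activators and inhibitors.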
% is scaled to controls: 0 for no effect and ±100 for the full control effect.

Activity change, negative = inhibition, inactive:
CCCCOC(=O)CCc1nc2ccccc2[nH]1 5.71%
Cc1c(NS(=O)(=O)c2cccc3nsnc23)c(=O)n(-c2ccccc2)n1C 16.3%
Cc1cc(NC(=O)CSc2nc(-c3cccnc3)ccc2C#N)no1 -14.4%
COc1cc(C)nc(N(C)S(=O)(=O)c2ccccc2Cl)n1 -3.56%
CCOC(=O)C1CCN(c2ncnc3c2cnn3-c2ccc(OC)cc2)CC1 4.62%
O=C(CCCN1C(=O)c2ccccc2C1=O)N1CCC(c2ccccc2)C1 (stereo unspecified) -21.8%
Cn1c(=O)[nH]c(=O)c2c1nc(Br)n2CCSc1ncccn1 5.72%
COc1ccc(/C(O)=C2\C(=O)C(=O)N(CCN(C)C)C2c2cccc(OC)c2OC)cc1Cl (stereo unspecified) -2.56%
CCOC(=O)c1ccc(N2CC(O)=C(c3nc4ccccc4c(=O)[nH]3)C2=N)cc1 -27.9%
CC(C)c1cc(NCCCN2CCOCC2)n2c(nc3ccccc32)c1C#N -14.3%
COc1cccc(N2CCN(C(=O)c3ccc(=O)oc3)CC2C)c1 (stereo unspecified) 26.8%
O=C(NCCc1ccccc1)/C(=N\O)c1ccccc1 -2.29%
C/C(=N\O)c1c(C)c2ccccc2n1C 2.06%
COc1ccc2[nH]c(C)c(C(=O)CN3CCc4cc(OC)c(OC)cc4C3)c2c1 -11.9%
COC(=O)c1cc(OC)c(OC)cc1N 0.8%
Cn1c(=O)[nH]c(=O)c2c1nc(N1CCN(c3cccc(Cl)c3)CC1)n2CCCc1ccccc1 26.9%
